Assay results: PubChem BioAssay (NCI)
This is part of a sample that, as a whole, favours compounds with a hit. Of some 79,000 tested, about 15% had one in any assay. Cut-off read from the data, not from the text of the source: active = growth inhibition above about 70%; inactive = the rest.

How the values were obtained:
[1] = NCI Yeast Anticancer Drug Screen. Data for the rad52 strain (AID 147);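 note: 0% = growth of vehicle-treated control cultures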; conditions: S. cerevisiae rad52 mutant growth inhibition, stronger effect = higher value
Procedure, shortened: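 Compounds are applied to a genetically defined yeast strain lacking normal DNA damage repair, and inhibition of growth is expressed relative to cultures given vehicle only.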

[2] = NCI Yeast Anticancer Drug Screen. Data for the wt1 strain (AID 149);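 note: 0% = growth of vehicle-treated wt1 cultures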; conditions: S. cerevisiae wt1 strain (SPY 50644) growth inhibition, stronger effect = higher value
Procedure, shortened: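 Yeast wt1 strain exposed to compounds; growth inhibition measured relative to vehicle-treated controls.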

[3] = NCI Yeast Anticancer Drug Screen. Data for the rad50EPP+ strain (AID 151);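 note: 0% = growth of vehicle-treated control cultures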; conditions: S. cerevisiae rad50 mutant strain, stronger effect = higher value
Procedure, shortened: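 Compounds were applied to the rad50EPP+ yeast strain, which bears a defined DNA repair alteration, and growth inhibition was determined relative to vehicle-treated cultures.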

[4] = NCI Yeast Anticancer Drug Screen. Data for the mgt1 strain (AID 153); conditions: S. cerevisiae mgt1 mutant growth inhibition, stronger effect = higher value
Procedure, shortened: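 Strain: mgt1 yeast, one of a set carrying defined DNA damage repair or cell cycle control alterations. Compound-treated growth compared with vehicle.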

[5] = NCI Yeast Anticancer Drug Screen. Data for the rad50 strain (AID 155);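 note: 0% = growth of vehicle-only cultures of the same strain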; conditions: S. cerevisiae rad50 strain growth inhibition, stronger effect = higher value
Procedure, shortened: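 Yeast carrying a defined DNA repair defect were exposed to test compounds, and growth was compared with vehicle-treated controls to give percent inhibition.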

[6] = NCI Yeast Anticancer Drug Screen. Data for the mec2-1 strain (AID 157); conditions: S. cerevisiae mec2-1 strain, stronger effect = higher value
Procedure, shortened: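 Strain: mec2-1 (DNA repair/cell cycle alteration). Compound exposure, then growth measured; inhibition expressed relative to vehicle.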

[7] = NCI Yeast Anticancer Drug Screen. Data for the rad14 strain (AID 159);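 note: 0% = growth of vehicle-treated control cultures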; conditions: S. cerevisiae rad14 strain growth inhibition, stronger effect = higher value
Procedure, shortened: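 Yeast cells carrying a defined DNA-repair defect were exposed to compounds, and growth inhibition was calculated relative to vehicle-treated control cultures.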

[8] = NCI Yeast Anticancer Drug Screen. Data for the sgs1 mgt1 strain (AID 161);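 note: 0% = growth of cultures given vehicle only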; conditions: S. cerevisiae sgs1 mgt1 strain, stronger effect = higher value
Procedure, shortened: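 Inhibition of yeast growth, normalised to vehicle-treated controls, is reported for a strain bearing genetic alterations in DNA damage repair.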

[9] = NCI Yeast Anticancer Drug Screen. Data for the CLN2oe strain (AID 163);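 note: 0% = growth of vehicle-only control cultures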; conditions: S. cerevisiae CLN2oe strain, stronger effect = higher value
Procedure, shortened: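 Growth of a genetically modified yeast strain is measured after compound exposure and compared with cultures given vehicle alone.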

[10] = NCI Yeast Anticancer Drug Screen. Data for the cln2 rad14 strain (AID 165);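 note: 0% = growth equal to vehicle treated cultures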; conditions: S. cerevisiae cln2 rad14 strain, stronger effect = higher value
Procedure, shortened: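 Compounds are applied to the cln2 rad14 yeast strain, and growth is then compared with that of vehicle-treated cultures to give inhibition.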

[11] = NCI Yeast Anticancer Drug Screen. Data for the bub3 strain (AID 167); conditions: S. cerevisiae bub3 mutant strain, stronger effect = higher value
Procedure, shortened: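 Compounds were applied to a genetically altered yeast strain carrying a cell-cycle control defect. Growth inhibition was scored against vehicle-treated controls.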

[12] = NCI Yeast Anticancer Drug Screen. Data for the wt2 strain (AID 169);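 note: 0% = growth of vehicle-treated yeast cultures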; conditions: S. cerevisiae wt2 strain growth inhibition, stronger effect = higher value
Procedure, shortened: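 This strain belongs to a panel of yeast strains with defined genetic alterations in DNA damage repair or cell cycle control. Compounds are applied, and growth inhibition is measured against vehicle-treated cultures.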

[13] = NCI Yeast Anticancer Drug Screen. Data for the mlh1 strain (AID 171);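 note: 0% = growth of vehicle-treated control cultures of the same strain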; conditions: S. cerevisiae mlh1 strain growth inhibition, stronger effect = higher value
Procedure, shortened: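 Growth of the mutant yeast strain after compound exposure, expressed as inhibition relative to vehicle-only controls.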

[14] = NCI Yeast Anticancer Drug Screen. Data for the sgs1 strain (AID 173);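 note: 0% = growth of vehicle-only control cultures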; conditions: S. cerevisiae sgs1 mutant, stronger effect = higher value
Procedure, shortened: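 Growth of a yeast strain bearing a defined genetic alteration is measured after compound treatment. Inhibition is expressed relative to vehicle-only controls.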

[15] = NCI Yeast Anticancer Drug Screen. Data for the mlh1 rad18 strain (AID 175); conditions: S. cerevisiae mlh1 rad18 strain growth inhibition, stronger effect = higher value
Procedure, shortened: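 Read-out is yeast growth inhibition, calculated against vehicle-only controls. The compound was applied to a strain engineered with DNA damage repair alterations.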

[16] = NCI Yeast Anticancer Drug Screen. Data for the rad18 strain (AID 177); conditions: S. cerevisiae rad18 mutant growth inhibition, stronger effect = higher value
Procedure, shortened: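 Growth of the mutant yeast strain after compound exposure, normalised to vehicle-only cultures.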

[17] = at 5.0 µM (retest, dose inferred, filed as 0.5)
[18] = at 50.0 µM (retest, dose inferred, filed as 5.0)

Measured: growth inhibition

CCN(CC)CCCNc1ccc([N+](=O)[O-])c2nc3ccc(OC)cc3c(NCCCN(CC)CC)c12
inactive: [1]; at 1.2 µM 15% | [1]; at 3.7 µM 6% | [1]; at 11.0 µM 9% | [1]; at 33.0 µM 11% | [1]; at 100.0 µM 19% | [2]; at 1.2 µM -81% | [2]; at 3.7 µM 0% | [2]; at 11.0 µM -2% | [2]; at 33.0 µM -2% | [2]; at 100.0 µM 0% | [3]; at 1.2 µM 0% | [3]; at 3.7 µM 3% | [3]; at 11.0 µM 4% | [3]; at 33.0 µM 9% | [3]; at 100.0 µM 13% | [4]; at 1.2 µM 2% | [4]; at 3.7 µM 2% | [4]; at 11.0 µM 3% | [4]; at 33.0 µM 1% | [4]; at 100.0 µM 1% | [5]; at 1.2 µM -2% | [5]; at 3.7 µM -1% | [5]; [17] 23% | [5]; at 11.0 µM -1% | [5]; at 33.0 µM 4% | [5]; [18] 18% | [5]; at 50.0 µM 66.5% | [5]; at 100.0 µM 9% | [6]; at 1.2 µM -1% | [6]; at 3.7 µM 2% | [6]; [17] 6% | [6]; at 11.0 µM -2% | [6]; at 33.0 µM 1% | [6]; [18] 26% | [6]; at 50.0 µM 5.05% | [6]; at 100.0 µM 1% | [7]; at 1.2 µM -1% | [7]; at 3.7 µM 0% | [7]; at 11.0 µM -1% | [7]; at 33.0 µM 0% | [7]; at 100.0 µM 1% | [8]; [17] -8% | [8]; [18] 20% | [8]; at 50.0 µM 13% | [9]; at 1.2 µM -10% | [9]; at 3.7 µM -9% | [9]; at 11.0 µM -4% | [9]; at 33.0 µM -6% | [9]; at 100.0 µM -2% | [10]; [17] 43% | [10]; [18] 57% | [10]; at 50.0 µM 24.8% | [11]; at 1.2 µM -6% | [11]; at 3.7 µM -7% | [11]; [17] 14% | [11]; at 11.0 µM -7% | [11]; at 33.0 µM -6% | [11]; [18] 6% | [11]; at 50.0 µM 13.4% | [11]; at 100.0 µM -4% | [12]; at 1.2 µM -2% | [12]; at 3.7 µM 0% | [12]; at 11.0 µM 1% | [12]; at 33.0 µM -1% | [12]; at 100.0 µM 0% | [13]; at 1.2 µM 0% | [13]; at 3.7 µM -2% | [13]; at 11.0 µM 0% | [13]; at 33.0 µM -2% | [13]; at 100.0 µM -1% | [14]; at 1.2 µM 2% | [14]; at 3.7 µM 5% | [14]; at 11.0 µM 2% | [14]; at 33.0 µM 1% | [14]; at 100.0 µM 1% | [15]; [17] 13% | [15]; [18] 37% | [15]; at 50.0 µM 0.2% | [16]; at 1.2 µM 0% | [16]; at 3.7 µM 0% | [16]; at 11.0 µM 6% | [16]; at 33.0 µM 4% | [16]; at 100.0 µM 7%
